The supplement of paper PMC6555819

What was measured:
Test in all cases: PBM binding z-score (relative to random genomic background probes); higher = stronger binding; sequences stand for … in GC…GCGATTGACAGCGTAGAATGAAGG
[1] = test system: RARb homodimer (NR concentration 270 nM)
How it was run: (§1)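 Binding buffer was PBS pH 7.4 with 2% milk, 0.02% Triton X-100, 1 mM DTT, 0.2 mg/mL BSA and 0.4 mg/ml salmon testes DNA. In it, ligand-free nuclear receptor dimers were incubated 1 h on custom Agilent 4×180K protein-binding microarrays carrying double-stranded probes. Antibodies against each partner (one per run) detected binding, and z-scores were calculated against random background probes after regression normalization of scanned fluorescence.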

[2] = test system: RARg:RXRa (NR concentration 270 nM, RXRa partner concentration 90 nM)
How it was run: as §1

[3] = test system: RARg homodimer (NR concentration 270 nM)
How it was run: as §1

[4] = test system: RXRa DBDmut IVT, anti-RXR (DBD mutation: RXRa K156A/R161A, NR concentration 90 nM)
How it was run: as §1

[5] = test system: RXRa homodimer (NR concentration 180 nM)
How it was run: as §1

[6] = test system: THRa:RXRa (NR concentration 90 nM, RXRa partner concentration 90 nM)
How it was run: as §1

[7] = test system: THRa homodimer (NR concentration 90 nM)
How it was run: as §1

[8] = test system: VDR homodimer (NR concentration 270 nM)
How it was run: as §1

## CTACCAAGGTGAACAAGGTAGTTGATTACTATTC
[1]
  PBM binding z-score: 0.762
[2]
  PBM binding z-score: 0.87
[3]
  PBM binding z-score: 0.957
[4]
  PBM binding z-score: 0.172
[5]
  PBM binding z-score: 0.815
[6]
  PBM binding z-score: 1.75
[7]
  PBM binding z-score: 0.665
[8]
  PBM binding z-score: -0.336

## CCTACTGGGCCATGAGGTCATTGATATCAACGTT
[1]
  PBM binding z-score: 3.32
[2]
  PBM binding z-score: 3.54
[3]
  PBM binding z-score: 2.78
[4]
  PBM binding z-score: 1.42
[5]
  PBM binding z-score: 3.58
[6]
  PBM binding z-score: 3.97
[7]
  PBM binding z-score: 4.36
[8]
  PBM binding z-score: 4.75

## GATACAGGGTCAGCTAGAGGCCAGATTATGGAAA
[1]
  PBM binding z-score: 3.59
[2]
  PBM binding z-score: 6.4
[3]
  PBM binding z-score: 4.49
[4]
  PBM binding z-score: 1.25
[5]
  PBM binding z-score: 4.05
[6]
  PBM binding z-score: 3.2
[7]
  PBM binding z-score: 0.619
[8]
  PBM binding z-score: 0.715

## CCAGACAGGTGAAAAGTAACTCAGTCTGGTACGC
[1]
  PBM binding z-score: -0.15
[2]
  PBM binding z-score: 0.316
[3]
  PBM binding z-score: 0.402
[4]
  PBM binding z-score: 0.15
[5]
  PBM binding z-score: 0.307
[6]
  PBM binding z-score: -0.0735
[7]
  PBM binding z-score: -0.599
[8]
  PBM binding z-score: -0.225

## CGTCCAAGGTCAGCAGCTCAGTGAAAGCGACGTG
[1]
  PBM binding z-score: 3.86
[2]
  PBM binding z-score: 5.03
[3]
  PBM binding z-score: 5.8
[4]
  PBM binding z-score: 2.64
[5]
  PBM binding z-score: 4.07
[6]
  PBM binding z-score: 3.44
[7]
  PBM binding z-score: 1.99
[8]
  PBM binding z-score: 0.868

## ATCTCTAGGTACCAAGTTCAGTGAAAGAGAGGAC
[1]
  PBM binding z-score: 1.51
[2]
  PBM binding z-score: 0.686
[3]
  PBM binding z-score: 0.865
[4]
  PBM binding z-score: 1.27
[5]
  PBM binding z-score: 0.546
[6]
  PBM binding z-score: 0.926
[7]
  PBM binding z-score: 0.692
[8]
  PBM binding z-score: 2.26

## GCTGCTAGGTCAGGTCGGTCAGCTAACGGGTACG
[1]
  PBM binding z-score: 3.44
[2]
  PBM binding z-score: 3.03
[3]
  PBM binding z-score: 4.28
[4]
  PBM binding z-score: 0.46
[5]
  PBM binding z-score: 1.23
[6]
  PBM binding z-score: 2.48
[7]
  PBM binding z-score: 0.932
[8]
  PBM binding z-score: 0.733

## TTATATAGGTAATACAGGTGAAAGTCGGCATCTA
[1]
  PBM binding z-score: 0.731
[2]
  PBM binding z-score: 0.618
[3]
  PBM binding z-score: 0.933
[4]
  PBM binding z-score: 0.117
[5]
  PBM binding z-score: 1.11
[6]
  PBM binding z-score: 1.06
[7]
  PBM binding z-score: 0.46
[8]
  PBM binding z-score: 0.401

## AGACCAAGGTGATCGTGAGGTCGTTGATACTAAC
[1]
  PBM binding z-score: 1.51
[2]
  PBM binding z-score: 1.99
[3]
  PBM binding z-score: 0.635
[4]
  PBM binding z-score: 0.408
[5]
  PBM binding z-score: 1.37
[6]
  PBM binding z-score: 3.4
[7]
  PBM binding z-score: 2.04
[8]
  PBM binding z-score: 2.56

## TCATATAGGTAAATGCTAGGGGAAAGTCCGATCT
[1]
  PBM binding z-score: 0.135
[2]
  PBM binding z-score: 0.401
[3]
  PBM binding z-score: 0.27
[4]
  PBM binding z-score: 1.85
[5]
  PBM binding z-score: 0.821
[6]
  PBM binding z-score: 0.401
[7]
  PBM binding z-score: 0.433
[8]
  PBM binding z-score: 0.491

## CCTTACGGGTCACGAAGTTATAGCACGACGAGCG
[1]
  PBM binding z-score: 3.14
[2]
  PBM binding z-score: 5.21
[3]
  PBM binding z-score: 4.74
[4]
  PBM binding z-score: 1.29
[5]
  PBM binding z-score: 5.71
[6]
  PBM binding z-score: 2.87
[7]
  PBM binding z-score: 0.0516
[8]
  PBM binding z-score: 0.721

## TCTAGTTGGTCTCGGAGGTCACACACGACGGGTA
[1]
  PBM binding z-score: 4.01
[2]
  PBM binding z-score: 3.75
[3]
  PBM binding z-score: 3.47
[4]
  PBM binding z-score: 1.15
[5]
  PBM binding z-score: 4.16
[6]
  PBM binding z-score: 3.65
[7]
  PBM binding z-score: 2.74
[8]
  PBM binding z-score: 2.48

## GCTAGCAGGCTATTTGGGTCACTCAATGACGGGC
[1]
  PBM binding z-score: 1.63
[2]
  PBM binding z-score: 0.682
[3]
  PBM binding z-score: 0.795
[4]
  PBM binding z-score: -0.21
[5]
  PBM binding z-score: 0.76
[6]
  PBM binding z-score: 1.81
[7]
  PBM binding z-score: 0.905
[8]
  PBM binding z-score: -0.158
